According to ChEMBL document CHEMBL1201862, “PubChem BioAssay data set” (2004):
Measured potencies and affinities stand elsewhere. These assays gave more results; the selection is not random.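 Interpolation was linear, between the two tested concentrations surrounding the appropriate level; five concentrations were tested over 48 hours in 96-well plates. GI50 = concentration required for 50% inhibition of growth.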

Test system: KM-20L2
Assay: NCI tumour cell line growth inhibition, 48 h

For CADMIUM DICHLORIDE, CHEMBL1458880, the GI50 was 100 µM.
